Screens: PubChem, several laboratories
Rows were chosen to be rich in hits. Some 4.5% of all compounds tested hit in one or more screens of this group.
Gli-Sufu block: blocks Gli-Sufu signaling in a luciferase reporter; Sufu-KO-LIGHT fibroblasts, Gli luciferase reporter luminescence; inhibition, % at 5 µM; actives 0.74% (n = 340,000); AID 588413;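 active = inhibition above about 55%, limit read from the data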;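 also: 0% = DMSO-treated cells and 100% = wells with medium but no cells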
Jurkat NFkB inh: inhibitors of the PMA/ionomycin-induced NF-kB reporter in Jurkat cells; actives 0.53% (n = 330,000); PMA/ionomycin-induced NF-kB luciferase reporter, luminescence; inhibition, % at 4 µM; in the data active = inhibition above about 50%
697 NFkB inh: lowers PMA/ionomycin-induced NF-kB signal in 697 B cells; 697 B-cell NF-kB luciferase reporter, 16 h; inhibition, % at 4 µM; actives 0.33% (n = 330,000); AID 435022; in the data active = inhibition above about 35%
CSC inhib: blocks cancer stem cells; cancer stem cell-like cells viability, luminescence; inhibition, % at 7.5 µM; actives 1.1% (n = 300,000); in the data active = inhibition above about 75%; inconclusive = no clear call, values can overlap the other calls; tested in HMLE shEcad cells
Mdm2-MdmX inh: human Mdm2/MdmX binding inhibition; SaOS-2 split-luciferase Mdm2/MdmX complementation, luminescence; inhibition, % at 8 µM; actives 3% (n = 330,000);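 active = inhibition of at least 50% at 8 µM in the primary screen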
Target sequence (O15151 whole entry, looked up): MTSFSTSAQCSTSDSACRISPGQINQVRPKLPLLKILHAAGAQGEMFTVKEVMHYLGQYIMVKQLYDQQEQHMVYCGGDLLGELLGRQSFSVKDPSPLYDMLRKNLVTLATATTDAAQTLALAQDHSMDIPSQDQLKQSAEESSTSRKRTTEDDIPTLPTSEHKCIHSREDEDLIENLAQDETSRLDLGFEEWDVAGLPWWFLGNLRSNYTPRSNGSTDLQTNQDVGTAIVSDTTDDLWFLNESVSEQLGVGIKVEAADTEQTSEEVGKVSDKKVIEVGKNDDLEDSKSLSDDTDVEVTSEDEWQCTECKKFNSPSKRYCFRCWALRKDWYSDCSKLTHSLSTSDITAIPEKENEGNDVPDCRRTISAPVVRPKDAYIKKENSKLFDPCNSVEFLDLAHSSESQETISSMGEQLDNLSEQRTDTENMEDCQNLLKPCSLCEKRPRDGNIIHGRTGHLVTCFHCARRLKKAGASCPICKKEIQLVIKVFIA
Target sequence (Q00987 whole entry, looked up): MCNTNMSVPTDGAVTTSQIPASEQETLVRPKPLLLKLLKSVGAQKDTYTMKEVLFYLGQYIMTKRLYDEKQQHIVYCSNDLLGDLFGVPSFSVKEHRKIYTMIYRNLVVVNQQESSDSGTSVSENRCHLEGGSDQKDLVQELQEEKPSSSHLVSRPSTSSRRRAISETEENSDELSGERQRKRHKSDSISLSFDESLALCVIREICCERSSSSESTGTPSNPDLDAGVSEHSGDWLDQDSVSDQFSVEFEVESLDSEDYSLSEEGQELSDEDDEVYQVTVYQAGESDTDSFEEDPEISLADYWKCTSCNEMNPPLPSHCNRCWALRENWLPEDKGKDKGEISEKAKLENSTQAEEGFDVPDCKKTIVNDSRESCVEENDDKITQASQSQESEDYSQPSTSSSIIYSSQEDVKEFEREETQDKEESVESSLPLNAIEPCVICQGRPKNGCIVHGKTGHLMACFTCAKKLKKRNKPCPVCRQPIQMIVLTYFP
aSyn UTR inh: MLPCN primary screen, SNCA 5' untranslated region | alpha-synuclein 5'UTR reporter, inhibitor activity | inhibition, % (tested at 7.5 µM) | actives 0.82% (n = 300,000) | AID 1813; in the data active = inhibition above about 60%; inconclusive = no clear call, values can overlap the other calls;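 also: H4 neuroglioblastoma cells stably carrying SNCA 5'UTR luciferase fusion; 0% = DMSO wells and 100% = positive control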
Mdm2-MdmX conf: confirmation of human Mdm2/MdmX interaction inhibitors; Mdm2-MdmX binding, luminescent assay; shares compounds with Mdm2-MdmX inh; actives 55% (n = 10,000); inhibition, % at 8 µM; in the data active = inhibition above about 40%
FLuc counter: full-length luciferase inhibition in Mdm2/MdmX counter-screen. actives 77% (n = 6,200). inhibition, % at 8 µM. shares compounds with Mdm2-MdmX inh. AID 504607. SaOS-2 full-length luciferase counterscreen, luminescence;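 active = mean inhibition at 8 µM reaching about 37%, which flags the compound as non-specific, limit read from the data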;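 also: p53-null SaOS-2 cells with luciferase driven by a doxycycline-inducible promoter; compound on cells about two nights before reading with doxycycline added after day one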
Active calls of the source: *; u = inconclusive; x = not tested or not shown; ! = not active in a repeat.

SMILES	Gli-Sufu block	Jurkat NFkB inh	697 NFkB inh	CSC inhib	Mdm2-MdmX inh	aSyn UTR inh	Mdm2-MdmX conf	FLuc counter
COc1ccc(OC)c(C(=O)/C=C/c2cccnc2)c1	17	26	10	49	68*	-50	30	56*
CCc1cc2cc3c(cc2nc1SCC(=O)Nc1nccs1)OCO3	0	-15	-13	-8	71*	18	20	x
Cc1ccc(CNC(=O)C2CCCN(S(=O)(=O)N3CC(C)CC(C)C3)C2)cc1 (stereo not drawn)	4	17	17	-3	32	7	x	x
COc1ccc(Cl)c2sc(NC(=O)C3=COCCO3)nc12	-14	-5	-11	6	54*	-41	24	x
CCOc1ccc(N2Cc3ccccc3C2)cc1	-58	-77	-112	10	-65	-120	x	x
COc1cccc(/C=C2\Sc3ccc(C(=O)NCc4cccnc4)cc3N(C)C2=O)c1	1	1	-3	52	12	-4	x	x
COc1cc(/C=N/N=C(N)N)ccc1OCc1ccc(Cl)cc1	52	-5	-144	50	101*	39	50*	127*
Cc1cccnc1NCc1ccc(O)c2ncccc12	10	3	-12	56	57*	10	5	x
CCc1c(C)nc(SCC(=O)c2cccs2)c(C#N)c1C	-72	-120	-128	17	-102	-269	x	x
COc1ccccc1N1CCN(C(=O)c2ccc3nc(-c4ccco4)c(-c4ccco4)nc3c2)CC1	8	4	-15	-4	54*	16	24	x
COC(=O)c1sc(Nc2ccccc2)nc1C	-27	-58	-48	-2	-16	-157	x	x
CC(C)N1CCc2c(sc(NC(=O)c3ccc(S(=O)(=O)N4CCc5ccccc54)cc3)c2C(N)=O)C1	10	6	-32	113*	100*	-103	30	x
O=C1C(=C2SCCCS2)CC/C1=C\c1ccc(F)cc1	0	3	-146	36	82*	119*	81*	26
O=C(Nc1ccc(Cl)c(Cl)c1)Nc1nnc(CC2=CCCCC2)s1	44	-2	-43	31	89*	23	27	x
Cc1cc2nc(CCN3CCOCC3)n(S(=O)(=O)c3ccc(C(C)(C)C)cc3)c2cc1C	-9	1	3	55	52*	-14	25	x
CCN(Cc1ccc(OC)c(F)c1)C(=O)CCl	-24	21	25	-13	89*	-74	63*	22
Cc1cc(C(=O)COC(=O)c2ccc(O)cc2)c(C)n1-c1ccccc1F	-19	-37	-114	x	57*	-78	64*	138*
CCCc1cc(=O)[nH]c(SCC(=O)NC(=O)OCC)n1	4	12	12	-11	22	20	x	x
COc1ccc(N2C(=O)N3[C@H](c4cccc(C)c4)[C@@H]4C(=O)N(Cc5ccccc5)C(=O)[C@@H]4[C@]3(Cc3ccccc3)C2=O)cc1	8	-2	-13	-7	70*	2	80*	36
O=C(/C=C/c1cn(-c2ccccc2)nc1-c1ccccc1)Nc1ccc(C(=O)O)cc1	-49	-16	-64	10	9	-36	x	x
CC[C@]12c3[nH]c4ccccc4c3CCN1C(=O)C(CC(=O)NCCCOC)C[C@@H]2C(=O)N1CCN(C(=O)c2ccco2)CC1 (stereo partly drawn)	-1	13	0	x	-41	x	x	x
Clc1cccc(CN2CCc3c([nH]c4ccccc34)C2)c1	-5	-13	-23	29	34	-30	x	x
Cc1nc(NC(=O)/C=C/c2ccccc2)n[nH]1	-1	8	-15	45	56*	-11	40*	33
O=C(CSc1ccccc1)Nc1nccs1	-13	-11	2	x	-27	-33	x	x
Cn1c(NC(=O)c2ccccc2F)c(-c2cccs2)c(=O)c2ccccc21	5	-3	12	-1	6	4	x	x
SMILES	Gli-Sufu block	Jurkat NFkB inh	697 NFkB inh	CSC inhib	Mdm2-MdmX inh	aSyn UTR inh	Mdm2-MdmX conf	FLuc counter
Cc1cc(C)c2nc(NNC(=O)c3ccc(S(=O)(=O)N4CCCCC4)cc3)sc2c1	-3	3	-27	102*	72*	46	45*	47*
CCCn1c(N2CCN(CC(=O)c3c(C)n(C)c4ccc(OC)cc34)CC2)nc2c1c(=O)[nH]c(=O)n2C	4	5	15	x	55*	63*	22	x
CCN1CCN(CCCNC(=O)c2ccc3c(c2)NC(=O)/C(=C\c2cccc(C)c2)S3)CC1	23	21	1	121*	97*	0	61*	63*
O=S(=O)(c1ccccc1)c1ncc(C(F)(F)F)cc1Cl	3	-9	-10	x	61*	-12	32	x
NC(=O)c1ccc(Oc2ccc3c(c2)CCC3)c([N+](=O)[O-])c1	9	0	-1	x	20	11	x	x
COc1cc(/C=C/C(=O)c2ccc3c(c2)OCCO3)cc(OC)c1OC	31	18	-14	45	67*	-52	46*	66*
CCCCN1C=CC(=C2C(=O)c3ccccc3C2=O)C=C1	x	-4	-33	68	84*	98*	79*	53*
CC(C)c1c(C(=O)N/N=C/c2ccc3c(c2)OCO3)nnn1-c1nonc1N	-9	13	11	-10	24	-34	x	x
CCOc1ccc(/C=N/NC(=O)c2[nH]c3ccc(C)cc3c2C)cc1	31	-3	-3	24	-1	5	x	x
N/C(=N\OC(=O)c1ccc(Cl)cc1Cl)c1ccccn1	-26	28	-24	18	52*	89*	38	53*
CCN(CCCNC(=O)COc1cc(=O)n(CC)c2ccccc12)Cc1ccccc1	21	-16	17	-6	59*	-22	46*	93*
O=C(C1=C[C@@H](C2CCCCC2)C[C@@H](OCc2ccc(CO)cc2)O1)N1CCN(Cc2ccc3c(c2)OCO3)CC1	-20	3	5	41	37	6	x	x
O=C(OCn1ncc(Br)c(Br)c1=O)c1ccccc1Cl	12	21	-29	-6	99*	-40	98*	2
COc1ccc(-n2nc3c(N4CCC(C(=O)NCCc5ccco5)CC4)nnc(C)c3c2C)cc1	10	21	19	-19	45	-2	x	x
COc1ccc(C)c2sc(NC(=O)CCS(=O)(=O)c3ccccc3)nc12	5	12	-8	0	77*	-9	69*	45*
CCC(C)NC(=O)CN1c2cccc3cccc(c23)S1(=O)=O (stereo not drawn)	4	-4	5	x	30	4	x	x
